Most compounds without a hit are left out; they make up all but 6.6% or so of the library.
RGS4 inh – inhibitors of human regulator of G protein signaling 4. Potency, µM (doses to about 114 µM), for inactives: top-dose activity change, negative = inhibition, hits mostly inhibitors. Transcreener GDP fluorescence polarization, RGS4-accelerated GTP hydrolysis. 390,000 tested, 0.039% active. AID 504845; also: % is scaled to controls: 0 for no effect and ±100 for the full control effect; nearly all actives have a fitted effect of over 75% in size
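MLSMR compounds (23 nl, pin-transferred) preincubated 10 min at room temperature with a 500nM (2x) first reagent, then RGS4 at 900nM (2x) plus Transcreener GDP mix added; fluorescence polarization (620/688 nm) read before and after 90 min at 30 °C.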
TSG101-PTAP inh – blocks PTAP/TSG101 interaction to inhibit HIV-1 budding; Q99816; 340,000 tested, under 10 active; AID 493005; Potency, µM (doses to about 115 µM), inactives show at the top dose activity change, negative = inhibition, most hits filed as inhibitors; Fluorescence polarization, FITC-PTAP peptide / Tsg101 binding; active = well fitted inhibition curve with a large enough effect in the main read-out, with a control signal flat, not every such curve was filed as active; inconclusive = small, poorly fitted or top-dose-only effect, or effect the other way, or a change in a side signal; inactive = no such curve, though single readings can be large or run the other way; also: % of control where 0% means no effect
Target sequence (Q99816 whole entry, looked up): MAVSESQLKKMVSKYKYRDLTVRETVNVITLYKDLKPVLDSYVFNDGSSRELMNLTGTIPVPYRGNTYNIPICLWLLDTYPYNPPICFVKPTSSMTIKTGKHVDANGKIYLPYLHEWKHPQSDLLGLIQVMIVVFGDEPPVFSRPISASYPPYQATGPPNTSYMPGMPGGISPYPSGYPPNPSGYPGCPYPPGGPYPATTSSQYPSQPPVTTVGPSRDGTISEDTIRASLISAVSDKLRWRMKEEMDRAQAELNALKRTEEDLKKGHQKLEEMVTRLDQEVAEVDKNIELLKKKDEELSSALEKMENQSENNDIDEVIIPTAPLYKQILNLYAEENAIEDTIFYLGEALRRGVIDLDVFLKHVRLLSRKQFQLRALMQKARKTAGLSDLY
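Fluorescence polarization binding of Tsg101 binding domain (10 uM final) to FITC-labeled PTAP peptide (50 nM final) in HEPES pH 7.5 buffer with NaCl, Tween 20, EDTA, TCEP. Compounds added before peptide; binding 20 min at RT.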
MCF10A rereplic – DNA re-replication induction in MCF 10a cells; MCF 10A DNA re-replication, Hoechst nuclear intensity, 48 h; 350,000 tested, 2.9% active; Potency, µM (titrated, usually from 46.1 µM), without a hit: at the top dose activity, positive = re-replication, hits mostly activators; also: % of control where 0% means no effect; nearly all actives have a fitted effect of over 50% in size
KB-3-1 cytotox – kills parental KB-3-1 adenocarcinoma cells | KB-3-1 viability, CellTiter-Glo ATP luminescence, 72 h | AID 1347075 | Potency, µM (titrated, usually from 46.1 µM), usual class: cytotoxic | 400,000 tested, 1.4% active; also: % is scaled to controls: 0 for no effect and ±100 for the full control effect; nearly all actives have a fitted effect of over 60% in size
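KB-3-1 cells, DMEM (no phenol red) + 10% FBS; compound by pin transfer, 72 h, 37 °C. Readout: CellTiter-Glo luminescence after 10 min. Data normalized, curve-fitted.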
KB-V1 MDR tox – KB-V1 MDR subline cytotoxicity | KB-V1 MDR cells viability, CellTiter-Glo, 72 h | Potency, µM (series often up to 46.1 µM), actives largely listed as cytotoxic | 400,000 tested, 3.4% active | AID 1347076; also: % is scaled to controls: 0 for no effect and ±100 for the full control effect; nearly all actives have a fitted effect of over 60% in size
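Potencies derive from concentration-effect curves fitted to normalized luminescence (CellTiter-Glo) of KB-V1 cells treated for 72 h at 37 degrees C in phenol-red-free DMEM containing 10% FBS.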
SW480 rereplic – DNA re-replication induction in SW480 cells; SW480 DNA re-replication, Hoechst DNA content imaging, 48 h; Potency, µM (doses to about 46.1 µM), for the others: at the top dose re-replication activation, hits mostly activators; 340,000 tested, 1.8% active; AID 624297; also: % of control where 0% means no effect; nearly all actives have a fitted effect of over 55% in size
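Compounds, transferred as 23 nL by pin tool, were incubated with cells for 48 hr; DNA content per nucleus was then quantified by Hoechst staining and fluorescence plate imaging.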
* hit, by the source's call; i = inactive; ? = inconclusive; . = not tested or not shown; [ ] = another dose, or the depositor's remark. Unless noted, calls follow the shape of the dose curve; as a rule, active = well fitted curve in the direction sought with a large enough effect; inconclusive = small, poorly fitted or top-dose-only effect, or another doubt; inactive = no such curve, though single readings can be large; an effect the other way counts as inactive or inconclusive. Potency is read from the fitted curve at half-maximal effect.

SMILES	RGS4 inh	TSG101-PTAP inh	MCF10A rereplic	KB-3-1 cytotox	KB-V1 MDR tox	SW480 rereplic
COc1ccc(S(=O)(=O)N2CCOCC2)cc1NS(=O)(=O)c1ccc(F)c(F)c1	11%	-1%	-3%	i	23µM*	-7%
COc1ccc(Nc2nc3ccccc3n2C)cc1	9%	-2%	1%	i	i	-5%
CCOc1ccccc1CN1CCc2nc(N3CCN(C)CC3)ncc2C1	4%	.	.	i	i	.
O=C(Cn1c2c(sc1=O)C1c3ccccc3OCC1CS2)Nc1ccc(Cl)c(Cl)c1 (configuration not stated)	9%	-11%	28%	16µM*	i	4%
COc1ccc(-c2n[nH]c(C)c2-c2ccc(Cl)cc2)c(O)c1OC	-6%	3%	18µM*	?	?	5%
Cc1cc(NC(=O)N2CCC(CN3CCCCCC3)CC2)ccc1Br	-27%	.	.	.	.	.
Cc1ccc(-c2noc(C3CCCN(C(=O)c4ccc(F)cc4F)C3)n2)cc1 (configuration not stated)	-13%	-8%	?	?	?	4%
COc1ccc(CCNC(=O)c2ccc3c(c2)CCN3S(=O)(=O)c2ccc(Cl)cc2)cc1	10%	.	.	i	?	.
CC1CCN(c2nc(-c3cccnc3)nc3scc(-c4ccccc4)c23)CC1	8%	10%	?	i	i	3%
COc1ccc(Cc2noc(CN3CCN(c4ccc(Cl)cn4)CC3)n2)cc1OC	-2%	0%	9%	?	3.3µM*	0%
O=C1c2ccccc2NC(c2cccs2)N1O (configuration not stated)	-9%	0%	-1%	i	i	-78%
CCOc1ccc(Cn2c(CNS(=O)(=O)c3ccc(C(C)(C)C)cc3)nc3cccnc32)cc1	-7%	.	.	.	.	.
BrC(=C\c1ccccc1)/C=N/n1cnnc1	-47%	-2%	16µM*	i	?	23%
CC(=O)c1cccc(NC(=S)NNC(=O)c2ccco2)c1	-7%	-1%	13%	i	i	-2%
COc1ccc(C2=CC(c3ccccc3Cl)n3nc(-c4ccc(C)cc4)nc3N2)cc1 (configuration not stated)	7%	.	.	i	i	.
O=c1c2ccccc2nc(-c2ccccc2)n1CCCn1ccnc1	-6%	-6%	1%	i	i	1%[9.22 µM]
CC(C)(C)c1ccc(-n2nc(C#N)c(Cl)cc2=O)cc1	-19%	-1%	2.9µM*	?	?	4.1µM*
COC(=O)c1oc2ccccc2c1NC(=O)c1ccccc1O	4%	-2%	-34%	i	?	10µM*
N#CCSc1ncccc1-c1nc2ccccc2[nH]1	-25%	-8%	0%	i	i	-3%
CCCn1nnnc1-c1ccc(Cl)cc1	-15%	-7%	0%	i	i	-7%
CCc1nc2ccccc2c(C(=O)OCC(=O)Nc2cccc(S(=O)(=O)N3CCOCC3)c2)c1C	-6%	0%	109%	21µM*	6.5µM*	?
Cc1[nH]c2ccc(C(=O)NC3CCC(C)CC3)cc2c1C (configuration not stated)	8%	7%	-5%	i	i	9%
COc1ccccc1NC(=O)c1cc2cc(Br)ccc2cc1O	-34%	-7%	?	18µM*	?	-3%

Bioassay records: PubChem, National Center for Advancing Translational Sciences (NCATS)
